# ClpP mod – qHTS Assay for Activators of ClpP. ATP-dependent Clp protease proteolytic subunit (Bacillus subtilis (strain 168)), P80244. purified B. subtilis ClpP, FRET peptide cleavage, 20 min. Potency, µM (series often up to 57.5 µM). 340,000 tested, 1.9% active. AID 651965, 2013; active = well fitted falling curve with a large enough effect; inconclusive = small, poorly fitted or top-dose-only effect; inactive = no such curve, though single readings can be large or run the other way; note: the source files actives as falling curves though it sought activators and does not explain the sign; nearly all actives have a fitted effect of over 65% in size
# Target sequence (P80244 whole entry, looked up): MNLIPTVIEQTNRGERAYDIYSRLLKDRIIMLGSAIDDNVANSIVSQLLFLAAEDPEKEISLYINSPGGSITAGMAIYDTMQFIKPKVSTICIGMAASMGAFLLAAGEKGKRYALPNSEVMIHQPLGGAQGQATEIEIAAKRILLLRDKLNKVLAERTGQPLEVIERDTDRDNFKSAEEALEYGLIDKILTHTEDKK
#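 Buffer: 100 mM Tris/HCl pH8, 100 mM KCl, 0.05% low protease BSA, 2.5% glycerol, 0.01% Tween-20. ClpP 10 microg/mL final; 20 min RT; delta FRET normalized to ADEP and DMSO controls.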
# TDP1 cell noCPT – qHTS for Inhibitors of human tyrosyl-DNA phosphodiesterase 1 (TDP1): qHTS in cells in absence of CPT | DT40 Tdp1-/- hTDP1 cells, no CPT, ATP luminescence, 48 h | Potency, µM (titrated, usually from 46.2 µM), most hits filed as inhibitors | 420,000 tested, 15% active | AID 686978, 2013; note: nearly all actives have a fitted effect of over 55% in size
#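 Growth kinetics read by CellTiter-Glo luminescence after ≥48 hr at 37 °C. Cells: DT40 Tdp1-/- stably carrying human TDP1, 400 per well, compound exposure in the absence of CPT (DMSO vehicle).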
# TDP1 inh – blocks human tyrosyl-DNA phosphodiesterase 1; Q9NUW8; 350,000 tested, 0.28% active; Potency, µM (titrated, usually from 130 µM), usual class: inhibitors; AID 485290; recombinant TDP1, AlphaScreen DNA substrate cleavage; note: nearly all actives have a fitted effect of over 40% in size
#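 Compounds were preincubated with Tdp1 (1 nM final) for 15 min at room temperature before substrate (15 nM final) started a 5 min reaction; beads (10 ug/ml final) were then added for 10 min before AlphaScreen detection.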
# DT40 TDP1 CPT – growth inhibition of DT40 Tdp1-/-;hTDP1 cells with camptothecin (screen for TDP1 inhibitors). 420,000 tested, 12% active. AID 686979. chicken DT40 Tdp1-/-;hTDP1 cells + 20 nM CPT, ATP luminescence, 48 h. Potency, µM (titrated, usually from 46.2 µM), most hits filed as inhibitors; note: nearly all actives have a fitted effect of over 55% in size
#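 Cell growth measured by CellTiter-Glo luminescence after a minimum 48 h, 37 C compound exposure with 20 nM CPT in Tdp1-knockout DT40 cells stably expressing hTDP1, seeded 400/well; qHTS titration format.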
# Hits are given with their value; 0 = inactive; ? = inconclusive; - = not tested or not shown; [ ] = another dose, or the depositor's remark. Hits are enriched below; roughly 17% of the tested compounds scored in any of these assays. Unless noted, calls come from the whole dose curve; as a rule, active = well fitted curve in the direction sought with a large enough effect; inconclusive = small, poorly fitted or top-dose-only effect, or another doubt; inactive = no such curve, though single readings can be large; an effect the other way counts as inactive or inconclusive.
SMILES,ClpP mod,TDP1 cell noCPT,TDP1 inh,DT40 TDP1 CPT
O=C(CSc1nc2ccccc2o1)N/N=C/c1ccc(O)c(O)c1,0,21µM,-,18µM
Cc1ccc(C)c2c1CCCC2=O,0,0,-,0
CCOC(=O)N1CCc2c(sc(NCc3ccc(N(C)C)cc3)c2C(=O)Nc2ccccc2OCC)C1,0,8.2µM,0,?
CCOC(=O)c1c(C)[nH]c(C)c1C(=O)COC(=O)c1cc2ccccc2cc1OC,0,23.1µM,0,?
CC(C)c1nc2oc3c(=O)[nH]cnc3c2c2c1CCC2,13µM,0,0,0
COc1ccc2oc(C(=O)OCC(=O)Nc3ccccc3OC)c(C)c2c1,0,0,0,0
COc1ccccc1CC(=N)N1C[C@@H]2C(=O)CCC(c3ccccc3)(c3ccccc3)[C@@H]2C1,-,21µM,0,12µM
CCN1C(=O)[C@H]2[C@@H](c3ccc(-c4cc(C(C)=O)cs4)cc3)N3CCCC[C@@]3(C(=O)OC)[C@H]2C1=O,0,18µM,0,?
CC(C)(C)OC(=O)C[C@@H]1C/C=C\C[C@@H](CC(=O)N(CCO)Cc2ccccc2)C(=O)N[C@H](Cc2c[nH]c3ccccc23)COC1=O,0,?,0,0
CC(C)c1nc2ccccn2c1NC1CCCCC1,0,?,0,0
N#C/C(=C\c1ccc(O)c(Br)c1)C(=O)NCc1ccccc1,-,0,0,0
CCCc1cc(=O)[nH]c(SCC(=O)c2cc(C)n(C3CC3)c2C)n1,18µM,0,0,0
COc1ccc(CC(N)C(=O)NC2C(CO)OC(n3cnc4c(N(C)C)ncnc43)C2O)cc1 (stereo not drawn),-,-,0,-
COc1cc(CNC(C)C23CC4CC(CC(C4)C2)C3)cc(OC)c1OC (stereo not drawn),0,?,-,?
Cc1cc2occ(CC(=O)N(C)CC(=O)Nc3ccccc3Cl)c2cc1C,0,?,-,0
Cc1cc(Nc2ccc([N+](=O)[O-])cc2)c2ccccc2n1,0,18.4µM,0,16.4µM
CSCCC(=O)N1CCCC(N(C)CCc2ccccc2)C1 (stereo not drawn),0,0,-,0
CC(=O)N1CCC[C@H]1C(=O)NCC1Cc2cc(-c3cnccn3)cc(Cl)c2O1 (stereo partly drawn),-,0,-,0
COc1ccccc1N1CCN(S(=O)(=O)CCNC(=O)C23CC4CC(CC(C4)C2)C3)CC1,0,?,0,?
CN(C)CCC=C1c2ccccc2C=Cc2ccccc21,0,15µM,0,?
COc1ccc(NC(=O)CN(C)C(=O)c2cn(-c3ccccc3)nc2-c2cccs2)cc1,0,16µM,0[0.505 µM],?
CN(CC(=O)Nc1cccc(S(=O)(=O)N2CCCCC2)c1)Cc1ccc(F)cc1,0,?,0,?
CN(Cc1ccccc1)Cc1nc2scc(-c3ccccc3)c2c(=O)[nH]1,-,?,0,13µM
CCOC(=O)c1cc(-c2ccccc2)n(CC(=O)NC(C)c2ccccc2)c1C (stereo not drawn),0,9.2µM,0,18.4µM
CNc1nc(Nc2ccc(C(C)=O)cc2)nc(OC(C(F)(F)F)C(F)(F)F)n1,0,23.1µM,0,?
SMILES,ClpP mod,TDP1 cell noCPT,TDP1 inh,DT40 TDP1 CPT
COc1ccccc1CC(=O)N1CCN(c2ccccc2)CC1,0,0,-,0
O=C(COc1ccc2ccc(=O)oc2c1)Nc1cccc(S(=O)(=O)N2CCCCC2)c1,35µM,12µM,0,?
Cc1cccn2c(=O)c3cc(C(=O)NC4CCCC4)c(=N)n(CCc4ccccc4)c3nc12,-,3.7µM,-,2.9µM
O=C(N/N=C\C=C\c1ccc2c(c1)OCO2)C1COc2cc3ccccc3cc2O1 (stereo not drawn),?,?,0,0
NC(=S)N=Nc1c(O)cc(O)c2[nH]c(=O)ccc12,0,0,-,0
O=C(NCCCNC(=O)c1cnccn1)c1ccc(Br)cc1,-,0,-,0
CC(C)Oc1ccc(CNC(=O)Cn2c(-c3cccs3)cc3ccccc32)cc1,35µM,0,0,0
Cc1ccc(C(c2nnnn2CC2CCCO2)N2CCN(Cc3ccccc3)CC2)cc1 (stereo not drawn),-,0,0,0
CCC(=O)Oc1ccc(C(=O)Nc2ccc3c(c2)C(=O)N(C2CCCCC2)C3=O)cc1,25µM,15µM,0,21µM
O=C(NC(=S)Nc1cccc(NC(=S)NC(=O)c2ccco2)n1)c1ccco1,-,5.2µM,0,0

# Source: PubChem BioAssay (National Center for Advancing Translational Sciences (NCATS))
